Data as given in PubChem BioAssay AID463173 (ICCB-Longwood Screening Facility, Harvard Medical School, 2010).
Out of some 52,000 compounds screened, about 4,300 (8.3%) were called active. Cut-off read from the data, not from the text of the source: active = survival mostly below about 52% (no sharp cut-off); inactive = mostly above about 56%. Only a selection was taken, and actives are over-represented in it overall.

Test system: DeltatarO mutant
Test: S. aureus survival, RN4220 and DeltatarO strains – OD600, teichoic acid synthesis inhibitors, primary screen (AID 463173)
Conditions: S. aureus RN4220 wild type/DeltatarO growth, OD600, 18 h, hits give low values, screened at 18.75 µg/mL (by protocol)

Compound | survival
CCc1cccc(NC(=O)C(Cc2ccccc2)NS(=O)(=O)c2ccc3c(c2)c(=O)n(C)c(=O)n3C)c1 (configuration not stated) | 54% (inactive)
Cc1cc(C)cc(NC(=O)NCc2noc3ccccc23)c1 | 52% (inactive)
Cc1ccn2c(Nc3c(C)cccc3C)c(-c3ccc(Cl)s3)nc2c1 | 37% (active)
COc1cc(-c2nc(Cn3nnc(C(=O)Nc4ccccc4C)c3C)c(C)o2)cc(OC)c1OC | 58% (inactive)
COc1ccc(CNC(=O)c2ccc3nc(CCc4ccccc4)oc3c2)cc1 | 0% (active)
COc1ccc(NC(=O)c2sc3nc4c(cc3c2N)CCCCCC4)cc1 | 127% (inactive)
O=C1COc2ccccc2N1Cc1ccc(OC(F)(F)F)cc1 | 86% (inactive)
O=C(NCCc1ccccc1)C(=O)NCC(c1cccnc1)N1CCN(c2ccc(F)cc2)CC1 (configuration not stated) | 103% (inactive)
COc1ccccc1NC(=O)c1cccc(S(=O)(=O)N2CCCCCC2)c1 | 40% (active)
CCOC(=O)c1cc(-c2ccccc2)n(-c2cccc(C(=O)Nc3cccc(SC)c3)c2)c1C | 32% (active)
COc1ccc(Cn2nnc3c(=O)[nH]c(C4CCN(C(=O)c5ccc(C)cc5)CC4)nc32)cc1OC | 24% (active)
CCc1cccc(NC(=O)CCNS(=O)(=O)c2cccc3nonc23)c1 | 97% (inactive)
CC1CCN(c2nc3c(S(=O)(=O)c4cccc(Cl)c4)nnn3c3ccsc23)CC1 | 81% (inactive)
CCc1ccccc1NC(=O)c1ccc2nc(C(C)C)oc2c1 | 73% (inactive)
Cc1cc(C)cc(NC(=O)Nc2cccs2)c1 | 26% (active)
CSc1ncc(C(=O)NCc2ccccc2F)c(-c2ccccc2)n1 | 112% (inactive)
Cc1ccc(-c2cc(C(=O)NCc3cnn(C)c3)c3cc(Br)ccc3n2)cc1 | 51% (inactive)
CCn1cc(C(=O)NCCCOC)c(=O)c2cc(S(=O)(=O)N3CCCC3)ccc21 | 92% (inactive)
O=C(CCn1c(=O)c2cccn2c2ccc(F)cc21)NCCc1ccccc1Cl | 52% (inactive)

Compound | survival
COc1cccc(CNC(=O)C(Cc2ccccc2)NS(=O)(=O)c2ccc3c(c2)CCN3C(C)=O)c1 (configuration not stated) | 70% (inactive)
Cc1ccc(-n2nc(C)c3c(C(F)(F)F)cc(-c4cccnc4)nc32)cc1Cl | 53% (inactive)
COc1ccc(-n2c(CCC(=O)O)ccc2-c2ccccc2)c(OC)c1 | 47% (active)
COc1ccc(CCNC(=O)CSc2ncc3c(n2)-c2cc(Cl)ccc2N(Cc2ccccc2)S3(=O)=O)cc1OC | 87% (inactive)
CCn1c(CN2CCC(C)CC2)nc2cc(NC(=O)c3ccc([N+](=O)[O-])cc3)ccc21 | 86% (inactive)
O=C1COc2ccc(-c3cc(-c4ccc(F)cc4)c4c(n3)-c3cc(Cl)ccc3OC4)cc2N1 | 88% (inactive)
CCc1ccc(NC(=O)CSc2nc(C)c(C(=O)Nc3ccc(Cl)cc3)c(-c3ccc(OC)cc3)c2C#N)cc1 | 92% (inactive)
O=S(=O)(Nc1cccc(-c2ccc(N3CCOCC3)nn2)c1)c1ccc(F)cc1F | 62% (inactive)
COc1ccc(OCCn2cc(C(=O)C3CCCCC3)c3ccccc32)cc1 | 13% (active)
Cc1ccc(-c2nc3c4ccccc4n(Cc4cccc(Cl)c4)c(=O)n3n2)cc1 | 123% (inactive)
Cc1cc(C)n(-c2nc(C)c(C)c(=O)n2CC(=O)Nc2ccc(OC(F)(F)F)cc2)n1 | 90% (inactive)
CCS(=O)(=O)N1CCc2cc(C(=O)Nc3cc(OC)c(Cl)cc3OC)ccc21 | 43% (active)
CCc1c(C)nc(SCC(=O)N2CCN(c3ccccc3OC)CC2)[nH]c1=O | 77% (inactive)
COc1ccc(CNC(=O)CCc2c(C)c3cc4c(C)c(C)oc4cc3oc2=O)cc1OC | 104% (inactive)
CCN(C(=O)c1coc(=O)c2ccccc12)c1ccccc1C | 113% (inactive)
O=c1oc2cc(O)ccc2cc1-c1nc(-c2ccc(Cl)c(Cl)c2)cs1 | 101% (inactive)
COc1ccc(N2CCN(c3ccc(-c4nc(-c5cccc(C)c5)no4)cc3[N+](=O)[O-])CC2)cc1 | 75% (inactive)
CCOC(=O)c1cc2c(ccn2-c2ccc(F)cc2)n1CC(=O)c1ccc2c(c1)OCCO2 | 100% (inactive)
O=C(NCCc1ccccc1)c1ccc2c(c1)N(Cc1c(F)cccc1Cl)C(=O)CS2 | 54% (inactive)

Compound | survival
CCC1CN(C(=O)NCc2cccc(OC)c2)c2ccccc2O1 (configuration not stated) | 62% (inactive)
CCC(CC)C(=O)Nc1nnc(S(=O)(=O)N2CCc3ccccc32)s1 | 73% (inactive)
CCOc1ccc(-n2nc(CO)c(C(=O)NCc3ccccn3)n2)cc1 | 53% (inactive)
COc1ccc(-n2c(SCC(=O)NCc3ccccc3)nc3c([nH]c4ccccc43)c2=O)cc1 | 93% (inactive)
Cc1ccc(NC(=O)C2CCC(CNS(=O)(=O)c3cccc4nsnc34)CC2)c(Cl)c1 (configuration not stated) | 47% (active)
CCc1nc2ccccc2n1CCCCOc1ccc(C)cc1 | 1% (active)
CCOc1ccc(NC(=O)CSc2ccc3ccccc3n2)cc1 | 67% (inactive)
Cc1ccccc1NC(=O)c1nc(S(C)(=O)=O)ncc1N(Cc1ccco1)Cc1sccc1C | 43% (active)
O=C(NCCS(=O)(=O)N1CCN(c2ccc(F)cc2)CC1)c1cc(=O)c2ccccc2o1 | 94% (inactive)
CCOC(=O)c1cc(-c2ccccc2)n(CCC(=O)NCCc2ccc(C)cc2)c1C | 71% (inactive)
COc1ccc(-c2cc3c(=O)n(CC(=O)Nc4ccccc4C(F)(F)F)ccn3n2)cc1OC | 86% (inactive)
O=C(COc1ccc(Cl)cc1Cl)Nc1ccc(C(=O)OC2CCCCC2)cc1 | 57% (inactive)
O=C(c1cnc(N2CCOCC2)c2ccccc12)N1CCN(c2ccccc2F)CC1 | 71% (inactive)
CCOc1ccc2[nH]c(=O)c(CN(Cc3ccccc3)C(=O)N3CCOCC3)cc2c1 | 105% (inactive)
Cc1ccc(CNC(=O)c2sc3ncnc(N(C)C4CCCCC4)c3c2C)cc1 | 91% (inactive)
COc1ccc(OCc2ccc(-c3nc(C#N)c(N4CCN(c5ccccc5)CC4)o3)o2)cc1 | 77% (inactive)
CC(C)c1ccc(OCC(=O)N(Cc2ccc(N(C)C)cc2)C2CCS(=O)(=O)C2)cc1 (configuration not stated) | 43% (active)
Cc1ccc(NC(=O)CSc2nnc3scc(-c4ccc(Cl)cc4)n23)cc1 | 49% (inactive)
COc1cccc(CN(C(=O)c2ccc(C(C)(C)C)cc2)C2CCS(=O)(=O)C2)c1 (configuration not stated) | 70% (inactive)
